# Assay results as given in PubChem BioAssay (EPA / NIEHS).
# Records with an inconclusive call do not appear. The source made the active and inactive calls. How the source made its calls: active means hit-call score of the fitted dose curve at least 0.9, where 1 is the maximum; inconclusive means response in the unintended direction; inactive means score below 0.9.
# Legend:
# [1] = Tanguay_ZF_120hpf_ActivityScore_legacy: (Legacy) Oregon State University Tanguay Lab 120 Hour Post-fertilization zebrafish Assay Score for Activity (AID 2283742)
# Summary of the method: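 Dechorionated Tropical 5D embryos, one per well from 6 hpf, statically exposed to 120 hpf at 28 °C in 0.64% DMSO. Mortality and malformations scored binary by brightfield microscopy; activity score combines 18 endpoints, fitted positively versus DMSO.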
# [2] = STM_H9_NormalizedViability: Cytotoxicity Assessment at 120 hours in the Stemina devTOX quickPredict H9 human embryonic stem cell (hESC)-based Assay (AID 2283784)
# Summary of the method: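 Chemicals are tested blinded on H9 human embryonic stem cells in the pluripotent state, with medium exchanged daily. After background correction, fluorescence from CellTiter-Fluor is scaled against 0.1% DMSO wells, and decreases are scored.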
# [3] = biological target: zebrafish Estrogen Receptor (ESR1), esr1 (gene 259252) (UniProt P57717); test: ATG_zfER1_XSP1: Attagene TRANS-FACTORIAL Multi-Species (XSP1) HepG2 Assay for zebrafish Estrogen Receptor (ESR1) (AID 2283772)
# Summary of the method: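 HepG2 cells transiently transfected with a GAL4-UAS reporter and chimeric zebrafish ER-Gal4, dosed 24 h with 3 nM 6-alpha-fluorotestosterone present. Reporter mRNA measured by RT-PCR and capillary electrophoresis; gain of signal versus DMSO.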
# [4] = system: zebrafish Estrogen Receptor (ESR2B), gene 317733; test: ATG_zfER2b_XSP1: Attagene TRANS-FACTORIAL Multi-Species (XSP1) HepG2 Assay for zebrafish Estrogen Receptor (ESR2B) (AID 2283773)
# Summary of the method: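 HepG2 cells transiently transfected with GAL4-UAS reporter units for chimeric zebrafish ER2b-Gal4, with 3 nM 6-alpha-fluorotestosterone present; reporter mRNA measured 24 h after dosing by RT-PCR and capillary electrophoresis, gain versus DMSO.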
# [5] = system: frog Estrogen Receptor (ESR2), gene 100174814; test: ATG_frER2_XSP1: Attagene TRANS-FACTORIAL Multi-Species (XSP1) HepG2 Assay for frog Estrogen Receptor (ESR2) (AID 2283774)
# Summary of the method: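 HepG2 cells transiently transfected with GAL4-UAS reporter units expressing chimeric frog ER-Gal4; 3 nM 6-alpha-fluorotestosterone present. After 24 h dosing, reporter mRNA quantified by RT-PCR and capillary electrophoresis; gain-of-signal fitted relative to DMSO.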
# [6] = system: frog Estrogen Receptor (ESR1), gene 398734; test: ATG_frER1_XSP1: Attagene TRANS-FACTORIAL Multi-Species (XSP1) HepG2 Assay for frog Estrogen Receptor (ESR1) (AID 2283777)
# Summary of the method: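 HepG2 cells transiently transfected with frog ER–GAL4 chimera and GAL4-UAS reporter, with 3 nM 6-alpha-fluorotestosterone present; 24 h dosing, reporter mRNA quantified by RT-PCR and capillary electrophoresis, gain of signal versus DMSO.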
# [7] = system: zebrafish Estrogen Receptor (ESR2A), gene 317734; test: ATG_zfER2a_XSP1: Attagene TRANS-FACTORIAL Multi-Species (XSP1) HepG2 Assay for zebrafish Estrogen Receptor (ESR2A) (AID 2283778)
# Summary of the method: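 HepG2 cells transiently transfected with GAL4-UAS reporter units driven by a zebrafish ESR2A–Gal4 chimera; 24 h compound exposure with 3 nM 6-alpha-fluorotestosterone present. Reporter mRNA measured by RT-PCR with fluorescent capillary electrophoresis, fitted positive versus DMSO.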
# [8] = biological target: chicken Estrogen Receptor (ESR1), ESR1 (gene 396099) (UniProt P06212); test: ATG_chERa_XSP1: Attagene TRANS-FACTORIAL Multi-Species (XSP1) HepG2 Assay for chicken Estrogen Receptor (ESR1) (AID 2283779)
# Summary of the method: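 HepG2 cells transiently transfected with GAL4-UAS reporter units for chimeric chicken ERα-Gal4, dosed 24 h with 3 nM 6-alpha-fluorotestosterone present. Reporter mRNA by RT-PCR and capillary electrophoresis; gain-of-signal fit versus DMSO.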
# [9] = system: turtle Estrogen Receptor (ESR1), gene 101933533; test: ATG_trERa_XSP1: Attagene TRANS-FACTORIAL Multi-Species (XSP1) HepG2 Assay for turtle Estrogen Receptor (ESR1) (AID 2283781)
# Summary of the method: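 Turtle ERa as a GAL4 chimera in transiently transfected HepG2 cells; reporter mRNA quantified 24 h after dosing by RT-PCR and capillary electrophoresis. 3 nM 6-alpha-fluorotestosterone present; gain of signal versus DMSO.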
# [10] = system: turtle Androgen Receptor (AR), gene 101947425; test: ATG_trAR_XSP1: Attagene TRANS-FACTORIAL Multi-Species (XSP1) HepG2 Assay for turtle Androgen Receptor (AR) (AID 2283786)
# Summary of the method: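 HepG2 cells transiently transfected with a turtle AR–GAL4 chimera and GAL4-UAS reporter, co-treated with 3 nM 6-alpha-fluorotestosterone for partial stimulation. Reporter mRNA is quantified at 24 h by RT-PCR and capillary electrophoresis, gain-of-signal versus DMSO.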
# [11] = biological target: Estrogen receptor beta (Homo sapiens) (UniProt Q92731); test: ATG_hERb_XSP1: Attagene TRANS-FACTORIAL Multi-Species (XSP1) HepG2 Assay for human Estrogen Receptor (ESR2) (AID 2283788)
# Summary of the method: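 HepG2 cells transiently transfected with GAL4-UAS multiplexed reporter units, 3 nM 6-alpha-fluorotestosterone present; 24 h exposure. Reporter mRNA measured by RT-PCR, fluorescent labelling and capillary electrophoresis; gain of signal fitted against DMSO.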
# [12] = ATG_M_06_XSP1: Attagene TRANS-FACTORIAL Multi-Species (XSP1) HepG2 Assay for M06 Transcription Factor (Internal Marker) (AID 2283790)
# Summary of the method: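 Transfected HepG2 multi-reporter system treated 24 h in the presence of 3 nM 6-alpha-fluorotestosterone. The M06 internal marker transcript was quantified by RT-PCR with capillary electrophoresis as a background control, and gain of signal was scored versus DMSO.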
# [13] = ATG_M_61_XSP1: Attagene TRANS-FACTORIAL Multi-Species (XSP1) HepG2 Assay for M61 Transcription Factor (Internal Marker) (AID 2283797)
# Summary of the method: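 HepG2 cells transiently transfected with multiplexed GAL4-driven reporter units, dosed 24 h with 3 nM 6-alpha-fluorotestosterone present. Reporter mRNA quantified by RT-PCR, 6-FAM labelling, HpaI digestion and capillary electrophoresis; internal-marker background control, gain of signal versus DMSO.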
# [14] = system: zebrafish Peroxisome Proliferator-activated Receptor gamma (PPARg), gene 557037; test: ATG_zfPPARg_XSP1: Attagene TRANS-FACTORIAL Multi-Species (XSP1) HepG2 Assay for zebrafish Peroxisome Proliferator-activated Receptor gamma (PPARg) (AID 2283801)
# Summary of the method: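 HepG2 cells transiently transfected with GAL4-UAS reporter units including a zebrafish PPARg–GAL4 chimera, dosed 24 h with 3 nM 6-alpha-fluorotestosterone present. Reporter mRNA quantified by RT-PCR, FAM labelling, HpaI digestion and capillary electrophoresis; induction versus DMSO.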
# AR (gene 367) [15] = biological target: AR (gene 367) (UniProt P10275); test: ACEA_AR_agonist_80hr: ACEA Biosciences xCELLigence Real-Time Cell Analysis on Androgen Receptor Agonism for Proliferation (AID 2283783);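 further: hits increase impedance growth signal above DMSO baseline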
# Summary of the method: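 Proliferation of 22Rv1 prostate cancer cells tracked by electrical impedance, endpoint taken at 80 hours after dosing. Eight-point 1:4 dilutions from 100 uM maximum final, duplicate; testosterone and MG132 as positive controls, assay media as negative.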
# [16] = ACEA_AR_agonist_AUC_viability: ACEA Biosciences xCELLigence Real-Time Cell Analysis on Androgen Receptor Agonism for Viability (AID 2283775);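 on AC50: viability read 80 hours after compound addition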
# Summary of the method: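 Read-out is area under the impedance curve at 80 h post-dose in 22Rv1 cells, with DMSO as baseline and signal loss taken as reduced viability. Compounds ran in duplicate from 100 uM final.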
# [17] = ACEA_AR_antagonist_AUC_viability: ACEA Biosciences xCELLigence Real-Time Cell Analysis on Androgen Receptor Antagonism for Viability (AID 2283776);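 further: 22Rv1 human prostate cancer cells growing on impedance electrode plates; area under impedance growth curve at 80 h after dosing as viability; hits lower the growth signal relative to DMSO meaning cytotoxicity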
# Summary of the method: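 Viability endpoint from label-free cell-index monitoring: 22Rv1 cultures treated with an eight-point 1:4 dilution series starting at 100 uM final, AUC at 80 h fitted against DMSO.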
# [18] = ACEA_ER_AUC_viability: ACEA Biosciences xCELLigence Real-Time Cell Analysis on Estrogen Receptor Agonism for Viability (AID 2283782);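 further: continuous compound exposure with impedance area under curve over 80 h; hit means loss of impedance signal meaning reduced cell growth or viability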
# Summary of the method: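 T47D cells preconditioned in phenol red-free RPMI with charcoal-stripped FBS, then dosed with 8-point 1:4 series from 100 uM (up to 0.5% DMSO). Impedance monitored up to ~80 h; area-under-curve loss versus DMSO taken as viability.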
# AR (gene 367) [19] = biological target: AR (gene 367) (UniProt P10275); test: ACEA_AR_antagonist_80hr: ACEA Biosciences xCELLigence Real-Time Cell Analysis on Androgen Receptor Antagonism for Proliferation (AID 2283787);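 further: 22Rv1 human prostate cancer cells with growth followed by electrical impedance; hits lower the impedance growth signal relative to DMSO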
# Summary of the method: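 22Rv1 cells in assay medium, growth tracked by electrical impedance; compounds eight-point 1:4 dilutions from 100 uM final, duplicate plates. Endpoint at 80 h; loss of signal versus DMSO.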
# Sequence of AR (gene 367) (P10275 whole entry, looked up): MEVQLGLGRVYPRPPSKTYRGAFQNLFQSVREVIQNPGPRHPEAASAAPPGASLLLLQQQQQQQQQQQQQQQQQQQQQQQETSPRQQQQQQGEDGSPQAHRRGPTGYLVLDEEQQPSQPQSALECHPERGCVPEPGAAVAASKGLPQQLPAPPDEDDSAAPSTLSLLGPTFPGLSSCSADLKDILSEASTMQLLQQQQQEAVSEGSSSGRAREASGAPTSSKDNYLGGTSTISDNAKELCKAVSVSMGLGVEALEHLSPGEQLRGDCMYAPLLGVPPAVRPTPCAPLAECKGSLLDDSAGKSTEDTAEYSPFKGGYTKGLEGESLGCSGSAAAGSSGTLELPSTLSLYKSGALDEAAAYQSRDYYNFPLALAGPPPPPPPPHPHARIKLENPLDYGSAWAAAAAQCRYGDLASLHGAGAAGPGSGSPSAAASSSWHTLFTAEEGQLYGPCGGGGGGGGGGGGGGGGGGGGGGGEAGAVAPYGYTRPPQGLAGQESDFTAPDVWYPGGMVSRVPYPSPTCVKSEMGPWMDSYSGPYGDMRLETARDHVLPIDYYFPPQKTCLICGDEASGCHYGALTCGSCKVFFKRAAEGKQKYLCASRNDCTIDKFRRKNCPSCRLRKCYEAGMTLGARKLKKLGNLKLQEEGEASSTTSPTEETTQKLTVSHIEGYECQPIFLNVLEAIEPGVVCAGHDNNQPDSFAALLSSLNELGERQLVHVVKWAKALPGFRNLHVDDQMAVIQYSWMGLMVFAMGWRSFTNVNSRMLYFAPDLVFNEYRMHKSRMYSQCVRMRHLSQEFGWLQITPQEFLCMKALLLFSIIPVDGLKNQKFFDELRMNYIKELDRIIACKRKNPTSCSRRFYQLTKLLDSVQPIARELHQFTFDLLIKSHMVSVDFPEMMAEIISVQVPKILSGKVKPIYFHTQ
# Sequence of Estrogen receptor beta (Homo sapiens) (Q92731 whole entry, looked up, the tested form may be a part): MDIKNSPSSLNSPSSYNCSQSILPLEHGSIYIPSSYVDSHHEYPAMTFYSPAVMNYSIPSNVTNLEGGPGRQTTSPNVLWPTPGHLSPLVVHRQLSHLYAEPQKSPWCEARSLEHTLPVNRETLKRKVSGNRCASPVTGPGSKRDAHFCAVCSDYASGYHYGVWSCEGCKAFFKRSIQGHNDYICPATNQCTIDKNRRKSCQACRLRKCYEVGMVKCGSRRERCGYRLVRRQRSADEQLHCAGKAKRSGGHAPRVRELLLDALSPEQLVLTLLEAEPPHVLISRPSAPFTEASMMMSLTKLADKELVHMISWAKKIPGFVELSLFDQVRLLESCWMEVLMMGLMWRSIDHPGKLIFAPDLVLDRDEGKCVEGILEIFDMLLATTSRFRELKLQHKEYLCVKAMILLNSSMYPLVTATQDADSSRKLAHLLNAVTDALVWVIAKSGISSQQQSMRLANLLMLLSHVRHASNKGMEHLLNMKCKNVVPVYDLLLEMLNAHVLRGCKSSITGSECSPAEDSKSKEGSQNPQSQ
# Sequence of chicken Estrogen Receptor (ESR1), ESR1 (gene 396099) (P06212 whole entry, looked up, the tested form may be a part): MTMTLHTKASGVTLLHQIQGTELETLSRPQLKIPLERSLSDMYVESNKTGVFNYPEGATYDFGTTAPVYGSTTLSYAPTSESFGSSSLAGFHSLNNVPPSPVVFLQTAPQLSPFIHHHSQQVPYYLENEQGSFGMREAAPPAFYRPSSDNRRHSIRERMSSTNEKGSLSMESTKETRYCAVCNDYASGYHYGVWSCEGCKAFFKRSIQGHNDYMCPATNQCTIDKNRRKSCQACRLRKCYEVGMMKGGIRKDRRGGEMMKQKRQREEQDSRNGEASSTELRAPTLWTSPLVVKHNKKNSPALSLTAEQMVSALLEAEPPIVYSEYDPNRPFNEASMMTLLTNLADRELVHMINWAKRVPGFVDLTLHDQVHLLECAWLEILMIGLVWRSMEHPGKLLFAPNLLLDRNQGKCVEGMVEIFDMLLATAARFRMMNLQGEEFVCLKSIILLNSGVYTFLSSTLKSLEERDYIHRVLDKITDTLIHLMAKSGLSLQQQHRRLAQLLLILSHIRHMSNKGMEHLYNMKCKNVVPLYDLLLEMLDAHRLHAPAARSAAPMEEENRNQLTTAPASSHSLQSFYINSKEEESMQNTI
# Sequence of zebrafish Estrogen Receptor (ESR1), esr1 (gene 259252) (P57717 whole entry, looked up, the tested form may be a part): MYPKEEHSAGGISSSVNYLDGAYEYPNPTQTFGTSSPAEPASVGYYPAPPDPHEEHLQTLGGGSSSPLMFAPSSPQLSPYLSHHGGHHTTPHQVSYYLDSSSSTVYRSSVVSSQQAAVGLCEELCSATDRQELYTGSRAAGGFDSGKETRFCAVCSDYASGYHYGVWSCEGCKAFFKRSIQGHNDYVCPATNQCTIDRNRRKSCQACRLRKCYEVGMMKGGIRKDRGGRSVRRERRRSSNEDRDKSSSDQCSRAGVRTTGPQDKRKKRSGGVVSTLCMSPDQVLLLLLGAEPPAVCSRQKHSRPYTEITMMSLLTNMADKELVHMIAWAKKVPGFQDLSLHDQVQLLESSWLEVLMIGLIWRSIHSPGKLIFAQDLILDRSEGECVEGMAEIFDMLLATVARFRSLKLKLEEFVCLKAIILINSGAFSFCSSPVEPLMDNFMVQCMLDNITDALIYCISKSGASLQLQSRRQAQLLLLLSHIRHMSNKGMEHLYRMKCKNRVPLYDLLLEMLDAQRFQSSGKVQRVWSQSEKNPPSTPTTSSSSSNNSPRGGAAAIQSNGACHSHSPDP
smiles,measurement,setting,value
CS(=O)(=O)OCCCCOS(C)(=O)=O,outcome,[1],inactive
same,AC50,[2],23.6 µM (active)
CCCCC(CC)COC(=O)c1ccc(O)cc1 (stereo not given),outcome,[3],inactive
same,AC50,[4],3.67 µM (active)
same,AC50,[5],0.86 µM (active)
same,AC50,[6],1.91 µM (active)
same,AC50,[7],1.41 µM (active)
same,AC50,[8],2.3 µM (active)
same,AC50,[9],3.59 µM (active)
same,outcome,[10],inactive
same,outcome,[11],inactive
same,outcome,[12],inactive
same,outcome,[13],inactive
same,outcome,[14],inactive
CCCCCCCCC=CCCCCCCCC1=NCCN1CCO,outcome,AR (gene 367) [15],inactive
CC1CC(O)CC(C)(C)C1 (stereo not given),outcome,[16],inactive
same,outcome,[17],inactive
same,outcome,[18],inactive
Clc1ccc(C(c2ccccc2Cl)C(Cl)Cl)cc1 (stereo not given),outcome,[16],inactive
same,outcome,[17],inactive
same,AC50,[18],29.2 µM (active)
OCCc1ccccc1,outcome,[16],inactive
same,outcome,[17],inactive
same,outcome,[18],inactive
CC1CCC(C(C)C)C(O)C1 (stereo not given),outcome,[16],inactive
same,outcome,[17],inactive
same,outcome,[18],inactive
same,outcome,AR (gene 367) [15],inactive
same,outcome,AR (gene 367) [19],inactive
C=C(C)[C@@H]1CC=C(C)C(=O)C1,outcome,[16],inactive
same,outcome,[17],inactive
Cc1cc(=O)oc2cc(N(C)C)ccc12,outcome,[16],inactive
same,AC50,[17],0.177 µM (active)
same,outcome,[18],inactive
CC(C)CCCCCCc1ccc(OCCOCCO)cc1,outcome,[16],inactive
same,outcome,[17],inactive
same,outcome,[18],inactive
same,outcome,AR (gene 367) [15],inactive
same,outcome,AR (gene 367) [19],inactive
O=C1NC2NC(=O)NC2N1 (stereo not given),outcome,[16],inactive
same,outcome,[17],inactive
same,outcome,[18],inactive
CCCC(=O)OC(C)(C)Cc1ccccc1,outcome,[16],inactive
same,outcome,[17],inactive
same,outcome,[18],inactive
BrCc1cccc(Oc2ccccc2)c1,outcome,[16],inactive
same,outcome,[17],inactive
same,outcome,[18],inactive
same,outcome,AR (gene 367) [19],inactive
CCCCCCCCCCCCCCN(CCO)CCO,AC50,[16],23.7 µM (active)
same,AC50,[17],28.4 µM (active)
same,AC50,[18],7.2 µM (active)
O=C1OC(=O)c2c(Cl)c(Cl)c(Cl)c(Cl)c21,outcome,[16],inactive
same,outcome,[17],inactive
CCCCCC(C)=O,outcome,[16],inactive
same,outcome,[17],inactive
OC[C@H]1O[C@@H]2O[C@H]3[C@H](O)[C@@H](O)[C@@H](O[C@H]4[C@H](O)[C@@H](O)[C@@H](O[C@H]5[C@H](O)[C@@H](O)[C@@H](O[C@H]6[C@H](O)[C@@H](O)[C@@H](O[C@H]7[C@H](O)[C@@H](O)[C@@H](O[C@H]8[C@H](O)[C@@H](O)[C@@H](O[C@H]9[C@H](O)[C@@H](O)[C@@H](O[C@H]1[C@H](O)[C@H]2O)O[C@@H]9CO)O[C@@H]8CO)O[C@@H]7CO)O[C@@H]6CO)O[C@@H]5CO)O[C@@H]4CO)O[C@@H]3CO,outcome,[16],inactive
same,outcome,[17],inactive
same,outcome,[18],inactive
CS(C)=O,outcome,[16],inactive
same,outcome,[17],inactive
same,outcome,[18],inactive
CCOC(=O)C1OC1c1ccccc1 (stereo not given),outcome,[16],inactive
same,outcome,[17],inactive
same,outcome,[18],inactive
